# In the library only some 0.41% were active in any assay of this set; here they are far more common.
# GAA glycogen mod = inhibitors or activators of human alpha-glucosidase glycogen cleavage | P10253 | recombinant GAA, glycogen substrate, Amplex Red glucose oxidase fluorescence | Potency, µM (top dose mostly 76.4 µM), actives largely listed as inhibitors | hit rate 0.38% among 300,000 | AID 2100;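 further: the screen sought inhibitors and activators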
#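 Recombinant human enzyme (4 nM); glycogen substrate; 37 C, 40 min, pH 5.0. Readout: coupled glucose oxidase/Amplex Red fluorescence.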
# N370S GC mod = N370S glucocerebrosidase modulation, Gaucher chaperone candidate | N370S GC spleen homogenate, 4MU-glucoside fluorescence | P04062 | Potency, µM (series often up to 59.4 µM), hits mostly inhibitors | hit rate 0.092% among 330,000
# aGlu spleen mod = inhibitors or activators of human alpha-glucosidase in spleen homogenate; P10253; human spleen homogenate, 4-MU-alpha-glucoside fluorescence; Potency, µM (series often up to 79.9 µM), most hits filed as inhibitors; hit rate 0.006% among 240,000; AID 2112
#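 AC50 values come from Hill-equation fits of concentration-response data, normalized to no-enzyme and full-activity controls. Enzyme source: 1 ug human spleen homogenate; 1 mM fluorogenic 4-MU glucoside, pH 5.0 citrate buffer, 37 C, 40 min.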
# LMNA splice mod = changes lamin A minigene splicing in HeLa cells; AID 1487; Potency, µM (doses to about 46.1 µM), hits mostly inhibitors; hit rate 0.01% among 200,000; HeLa LMNA splicing GFP/RFP minigene ratio, 48 h; active means well fitted inhibition curve with a large enough effect in the signal ratio, with a control signal flat, not every such curve was filed as active; inconclusive means small, poorly fitted or top-dose-only effect, or effect the other way, or a change in a side signal; the % refers to the signal ratio
#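 Read-out is the ratio of GFP to DsRed2 object intensity, acquired by 488 nm laser-scanning cytometry on HeLa lamin A-EGFP minigene reporter cells. Compound incubation 48 hrs at 37 °C in Opti-MEM with 2% FBS; DMSO 0.5% final.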
# GAA inhib = inhibitors of human lysosomal alpha-glucosidase; P10253; purified human GAA, 4-MU-alpha-glucoside fluorescence; Potency, µM (series often up to 76.9 µM), most hits filed as inhibitors; hit rate 0.005% among 200,000
#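 AC50 values come from Hill fits of compound titrations (up to 77 uM) against 4 nM human enzyme. Substrate 4-methylumbelliferyl-alpha-D-pyranoside at 400 uM, pH 5.0 citrate buffer, 20 min room temperature; fluorescence Ex 365/Em 440 after alkaline stop.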
# A number is an active result; n = inactive; u = inconclusive; x = no result shown; [ ] = dose if it differs, or a comment. Unless noted, the call rests on the fitted dose curve; in most records, active means well fitted curve in the direction sought with a large enough effect; inconclusive means small, poorly fitted or top-dose-only effect, or another doubt; inactive means no such curve, though single readings can be large; an effect the other way counts as inactive or inconclusive.
SMILES,GAA glycogen mod,N370S GC mod,aGlu spleen mod,LMNA splice mod,GAA inhib
O=C1Cc2cc(S(=O)(=O)N3CCN(c4ccc(O)cc4)CC3)ccc2N1,6.7µM,x,x,x,x
O=c1cc(-c2ccccc2Cl)oc2cc(O)cc(O)c12,n,n,n,u,n
O=C(c1ccc(Cl)cc1Cl)n1nnc2ccccc21,x,n,n,x,x
Cc1cccc(CS(=O)(=O)CC2Nc3ccc(C(=O)NCc4ccccc4Cl)cc3NC2=O)c1 (centres undefined),x,x,x,n,x
CCN(CC)S(=O)(=O)c1cc([N+](=O)[O-])ccc1NNC(=O)Nc1ccccc1OC,22µM,n,n,n,n
CCCCCCCCCCOc1cc(OCCCCCCCCCC)cc(N(CC(=O)O)CC(=O)O)c1,x,n,n,x,x
Cc1cccc(NC(=O)CCNS(=O)(=O)c2ccc3c(c2)CCCC(=O)N3)c1C,x,x,x,n,x
C(=N\Nc1ccccn1)/c1c[nH]c2ccccc12,35µM,n,n,x,x
CCN(CC)S(=O)(=O)c1cc([N+](=O)[O-])ccc1NNC(=O)Nc1ccc(F)cc1,u,n,n,u,n
CC(C)c1ccc(Nc2c(-c3ccccn3)nc3ccccn23)cc1,5.6µM,x,x,x,x
Cc1cc(N=Cc2c(O)n(-c3cccc(C(F)(F)F)c3)c(=O)c3ccccc23)no1,n,n,n,n,n
CCOC(=O)C1CCN(S(=O)(=O)c2ccc3c(c2)CC(=O)N3)CC1,14µM,n,x,x,x
Cc1ccc(-c2[nH]c(=O)n3ccncc23)s1,40µM,n[2.35 µM],n,n,n
Cc1cccc(NC(=O)C2CCCC2)c1,n,n,n,n,n
CCC(=O)OC1(C)C(=O)C=C2C=C(CCCNC(=O)OC(C)(C)C)OC=C2C1=O (centres undefined),x,n,n,x,x
Cc1cccc(NNC(=O)C2CCC2)c1,7.9µM,n,n,x,x
Cc1[nH]c2ccccc2c1/C=N/Nc1ccccc1[N+](=O)[O-],6.3µM,n,n,x,n
C/C(CC(=O)Nc1ccc(Cl)c(Cl)c1)=N\NC(N)=S,7.9µM,n,n,u,n
CCCN1CCCc2cc(CN(CCCN3CCOCC3)C(=O)Nc3ccc(OCC)cc3)ccc21,3.5µM,u,n,n,u
COc1cccc(C2=Nn3c(nnc3-c3ccccc3C)SC2)c1,x,n,n,x,x
Cc1ccc(N2C(=O)C(Cl)=C(Nc3c(C)n(C)n(-c4ccccc4)c3=O)C2=O)cc1,25µM,n,n,n,n
Cc1ccc(S(=O)(=O)NCCCCCC(=O)Nc2c(C)n(C)n(-c3ccccc3)c2=O)cc1,n,n,n,n,n
Oc1ccc(-c2nc3ncccn3c2Nc2ccc3c(c2)OCO3)cc1,25µM,n,n,n,n
Cn1c(-c2ccc3c(c2)OCO3)cnc1NCc1cccc(Cl)c1,18µM,n,n,n,n
Nc1ccc(O)c2c(=O)cc(-c3ccccc3Cl)oc12,14µM,n,n,n,n[15.4 µM]
SMILES,GAA glycogen mod,N370S GC mod,aGlu spleen mod,LMNA splice mod,GAA inhib
O=C(CN1CC(=O)Oc2ccccc21)NCc1ccco1,7µM,n,n,n,n
O=C(Cn1c(=O)oc2ccccc21)NCc1ccccc1Cl,x,x,x,n,x
O=C(NNC(=O)c1cc2cc3ccccc3nc2s1)c1cccc(C(F)(F)F)c1,n,n,n,n,n
Cc1ccc(-c2nc3ncccn3c2Nc2ccc3c(c2)OCO3)o1,10µM,n,n,n,n
Cc1[nH]c2ccccc2c1/C=N/NS(=O)(=O)c1ccccc1,u,u,n,x,n
Cc1ccc([N+](=O)[O-])cc1Nc1nc(N2CCCC2)nc(N2CCCC2)n1,32µM,n,x,x,x
CCOc1ccc(N2C(=O)CC(N3CCc4ccccc43)C2=O)cc1 (centres undefined),14µM,n[12.8 µM],n,n,n
CCCCCn1c(=O)c2c(nc3n2CCN3c2ccc(Br)cc2)n(C)c1=O,n,x,x,u,x
NNc1nc(Nc2ccc([N+](=O)[O-])cc2)nc(N2CCCCCC2)n1,u,n,x,x,x
CCOc1ccc(NC(=O)N(CCN2CCOCC2)Cc2ccc3c(c2)CCCN3CC)cc1,8.9µM,n,n,n[0.0737 µM],n
Cc1ccc(S(=O)(=O)NC(=O)Nc2c(C)n(C)n(-c3ccccc3)c2=O)cc1,16µM,n,n,n,n
Cc1ccn2c(Nc3ccccc3C)c(-c3ccccn3)nc2c1,4µM,n,n,x,n
Oc1ccc(/C=N/Nc2cccc3cccnc23)c(O)c1,25µM,n,n,u,n
Nc1c(C(=O)Nc2ccc(Cl)cc2F)sc2nc(-c3cccs3)ccc12,n,x,x,x,x
N#Cc1ccc(N2CCN(S(=O)(=O)c3ccc4c(c3)CC(=O)N4)CC2)cc1,6.5µM,x,x,x,x
O=C(c1ccc(Nc2nccc(-c3cc4ccccc4s3)n2)cc1)N1CCC(N2CCCC2)CC1,x,n,n,x,x
